What was measured:
[1] = target: Platelet-derived growth factor receptor beta (Homo sapiens) (UniProt P09619); conditions: at 1 µM;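 note: each value is a mean percent inhibition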
[2] = target: Tyrosine-protein kinase FRK (Homo sapiens) (UniProt P42685); conditions: at 0.1 µM
[3] = target: Tyrosine-protein kinase FRK (Homo sapiens) (UniProt P42685); conditions: at 1 µM
[4] = target: Protein-tyrosine kinase 2-beta (Homo sapiens) (UniProt Q14289); conditions: at 0.1 µM
[5] = target: Protein-tyrosine kinase 2-beta (Homo sapiens) (UniProt Q14289); conditions: at 1 µM
[6] = target: Proto-oncogene tyrosine-protein kinase receptor Ret (Homo sapiens) (UniProt P07949); conditions: at 0.1 µM
Proto-oncogene tyrosine-protein kinase receptor Ret (Homo sapiens), sequence (P07949 whole entry): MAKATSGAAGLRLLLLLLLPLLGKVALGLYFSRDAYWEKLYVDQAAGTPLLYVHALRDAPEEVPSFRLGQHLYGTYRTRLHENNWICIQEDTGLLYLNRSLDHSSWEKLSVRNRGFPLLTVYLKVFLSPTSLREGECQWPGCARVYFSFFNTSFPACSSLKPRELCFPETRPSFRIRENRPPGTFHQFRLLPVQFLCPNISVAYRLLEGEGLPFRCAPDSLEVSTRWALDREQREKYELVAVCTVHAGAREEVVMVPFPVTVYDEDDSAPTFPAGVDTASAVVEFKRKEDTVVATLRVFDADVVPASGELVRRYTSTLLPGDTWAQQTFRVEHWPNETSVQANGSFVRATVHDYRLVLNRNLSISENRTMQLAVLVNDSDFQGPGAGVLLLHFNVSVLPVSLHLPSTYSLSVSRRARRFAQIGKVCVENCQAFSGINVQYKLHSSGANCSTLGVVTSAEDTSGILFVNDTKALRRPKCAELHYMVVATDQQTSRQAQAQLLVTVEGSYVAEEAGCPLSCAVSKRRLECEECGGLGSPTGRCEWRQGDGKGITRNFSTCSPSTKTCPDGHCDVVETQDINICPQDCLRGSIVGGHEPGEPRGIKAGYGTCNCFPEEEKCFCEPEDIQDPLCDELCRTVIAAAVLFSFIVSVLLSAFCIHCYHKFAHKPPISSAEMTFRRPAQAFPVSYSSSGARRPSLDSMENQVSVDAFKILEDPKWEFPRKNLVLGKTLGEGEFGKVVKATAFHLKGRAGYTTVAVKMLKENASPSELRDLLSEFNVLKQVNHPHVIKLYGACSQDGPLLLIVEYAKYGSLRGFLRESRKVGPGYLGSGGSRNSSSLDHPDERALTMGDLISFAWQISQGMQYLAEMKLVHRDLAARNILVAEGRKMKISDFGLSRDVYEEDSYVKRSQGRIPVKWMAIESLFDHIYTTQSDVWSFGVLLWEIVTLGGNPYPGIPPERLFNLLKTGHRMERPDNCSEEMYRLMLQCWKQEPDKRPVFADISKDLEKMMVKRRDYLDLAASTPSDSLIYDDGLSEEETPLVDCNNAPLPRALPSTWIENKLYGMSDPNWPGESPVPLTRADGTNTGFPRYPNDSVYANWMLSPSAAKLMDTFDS

[7] = target: Proto-oncogene tyrosine-protein kinase receptor Ret (Homo sapiens) (UniProt P07949); conditions: at 1 µM
[8] = system: Proto-oncogene tyrosine-protein kinase receptor Ret (Homo sapiens), P07949 [V804L]; conditions: at 0.1 µM
Proto-oncogene tyrosine-protein kinase receptor Ret (Homo sapiens), P07949 [V804L], sequence (P07949 whole entry V804L): as the sequence (P07949 whole entry) above, with V804L counted along it

[9] = system: Proto-oncogene tyrosine-protein kinase receptor Ret (Homo sapiens), P07949 [V804L]; conditions: at 1 µM
[10] = system: Proto-oncogene tyrosine-protein kinase receptor Ret (Homo sapiens), P07949 [Y791F]; conditions: at 0.1 µM
Proto-oncogene tyrosine-protein kinase receptor Ret (Homo sapiens), P07949 [Y791F], sequence (P07949 whole entry Y791F): as the sequence (P07949 whole entry) above, with Y791F counted along it

[11] = system: Proto-oncogene tyrosine-protein kinase receptor Ret (Homo sapiens), P07949 [Y791F]; conditions: at 1 µM
[12] = target: Macrophage-stimulating protein receptor (Homo sapiens) (UniProt Q04912); conditions: at 0.1 µM
[13] = target: Macrophage-stimulating protein receptor (Homo sapiens) (UniProt Q04912); conditions: at 1 µM
[14] = target: Proto-oncogene tyrosine-protein kinase ROS (Homo sapiens) (UniProt P08922); conditions: at 0.1 µM
Proto-oncogene tyrosine-protein kinase ROS (Homo sapiens), sequence (P08922 whole entry): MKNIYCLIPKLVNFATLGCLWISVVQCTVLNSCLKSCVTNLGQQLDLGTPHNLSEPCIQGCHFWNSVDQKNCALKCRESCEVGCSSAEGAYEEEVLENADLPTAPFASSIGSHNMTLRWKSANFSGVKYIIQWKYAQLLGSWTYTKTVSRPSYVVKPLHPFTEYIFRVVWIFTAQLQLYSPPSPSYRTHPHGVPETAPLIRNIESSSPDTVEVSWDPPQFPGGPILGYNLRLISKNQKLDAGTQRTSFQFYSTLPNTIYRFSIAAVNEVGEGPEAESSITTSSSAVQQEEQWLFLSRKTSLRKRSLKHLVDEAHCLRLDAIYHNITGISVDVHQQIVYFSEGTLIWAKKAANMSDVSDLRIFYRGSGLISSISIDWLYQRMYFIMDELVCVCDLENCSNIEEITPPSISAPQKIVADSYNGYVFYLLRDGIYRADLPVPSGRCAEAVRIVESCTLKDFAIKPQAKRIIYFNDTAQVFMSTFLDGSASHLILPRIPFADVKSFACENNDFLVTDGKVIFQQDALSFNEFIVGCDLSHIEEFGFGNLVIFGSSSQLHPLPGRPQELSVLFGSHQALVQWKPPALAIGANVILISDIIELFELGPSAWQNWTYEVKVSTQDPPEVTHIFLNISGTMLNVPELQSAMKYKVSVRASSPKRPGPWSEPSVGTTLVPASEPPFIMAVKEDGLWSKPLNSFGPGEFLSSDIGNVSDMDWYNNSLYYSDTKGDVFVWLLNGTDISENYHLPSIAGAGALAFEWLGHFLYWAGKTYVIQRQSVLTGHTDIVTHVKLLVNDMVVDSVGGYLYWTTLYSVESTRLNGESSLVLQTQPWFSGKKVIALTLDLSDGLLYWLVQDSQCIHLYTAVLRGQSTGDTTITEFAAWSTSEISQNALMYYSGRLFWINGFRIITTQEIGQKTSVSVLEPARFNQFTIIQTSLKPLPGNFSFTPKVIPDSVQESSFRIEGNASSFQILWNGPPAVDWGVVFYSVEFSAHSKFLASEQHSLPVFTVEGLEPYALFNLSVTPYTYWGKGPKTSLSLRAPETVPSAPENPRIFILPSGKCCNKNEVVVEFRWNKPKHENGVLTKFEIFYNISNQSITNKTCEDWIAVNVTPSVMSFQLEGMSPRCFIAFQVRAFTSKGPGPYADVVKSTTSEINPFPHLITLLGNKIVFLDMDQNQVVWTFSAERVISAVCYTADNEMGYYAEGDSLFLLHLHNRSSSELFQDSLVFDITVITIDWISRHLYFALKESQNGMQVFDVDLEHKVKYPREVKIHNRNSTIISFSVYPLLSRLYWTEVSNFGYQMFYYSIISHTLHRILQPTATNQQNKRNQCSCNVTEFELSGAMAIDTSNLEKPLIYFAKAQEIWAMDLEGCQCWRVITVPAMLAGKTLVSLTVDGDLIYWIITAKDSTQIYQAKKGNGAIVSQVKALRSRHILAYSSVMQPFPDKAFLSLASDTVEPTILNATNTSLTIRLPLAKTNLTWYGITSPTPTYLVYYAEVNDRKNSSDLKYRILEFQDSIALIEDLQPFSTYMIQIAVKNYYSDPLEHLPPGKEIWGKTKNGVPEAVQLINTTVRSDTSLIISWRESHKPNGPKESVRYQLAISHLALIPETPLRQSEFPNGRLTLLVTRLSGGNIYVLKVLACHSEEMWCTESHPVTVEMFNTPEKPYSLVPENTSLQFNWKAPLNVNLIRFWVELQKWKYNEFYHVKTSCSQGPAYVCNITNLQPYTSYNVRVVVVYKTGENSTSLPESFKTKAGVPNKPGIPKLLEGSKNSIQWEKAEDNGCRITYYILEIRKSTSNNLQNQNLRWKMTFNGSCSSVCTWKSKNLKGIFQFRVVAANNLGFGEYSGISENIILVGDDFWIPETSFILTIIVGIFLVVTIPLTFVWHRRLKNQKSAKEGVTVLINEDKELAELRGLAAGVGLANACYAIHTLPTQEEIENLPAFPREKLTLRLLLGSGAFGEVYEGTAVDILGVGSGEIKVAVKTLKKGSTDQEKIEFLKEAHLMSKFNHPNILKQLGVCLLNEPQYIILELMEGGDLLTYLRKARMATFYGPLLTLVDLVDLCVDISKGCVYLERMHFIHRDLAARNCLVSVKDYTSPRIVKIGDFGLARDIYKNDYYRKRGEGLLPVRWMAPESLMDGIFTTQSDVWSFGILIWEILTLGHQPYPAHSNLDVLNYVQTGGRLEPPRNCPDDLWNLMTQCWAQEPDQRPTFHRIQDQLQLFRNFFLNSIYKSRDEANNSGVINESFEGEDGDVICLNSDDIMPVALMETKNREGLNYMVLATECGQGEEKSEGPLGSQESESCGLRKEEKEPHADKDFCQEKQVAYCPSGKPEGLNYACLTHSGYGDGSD

[15] = target: Proto-oncogene tyrosine-protein kinase ROS (Homo sapiens) (UniProt P08922); conditions: at 1 µM
[16] = target: Proto-oncogene tyrosine-protein kinase Src (Homo sapiens) (UniProt P12931); conditions: at 0.1 µM
Proto-oncogene tyrosine-protein kinase Src (Homo sapiens), sequence (P12931 2-536 limits assumed): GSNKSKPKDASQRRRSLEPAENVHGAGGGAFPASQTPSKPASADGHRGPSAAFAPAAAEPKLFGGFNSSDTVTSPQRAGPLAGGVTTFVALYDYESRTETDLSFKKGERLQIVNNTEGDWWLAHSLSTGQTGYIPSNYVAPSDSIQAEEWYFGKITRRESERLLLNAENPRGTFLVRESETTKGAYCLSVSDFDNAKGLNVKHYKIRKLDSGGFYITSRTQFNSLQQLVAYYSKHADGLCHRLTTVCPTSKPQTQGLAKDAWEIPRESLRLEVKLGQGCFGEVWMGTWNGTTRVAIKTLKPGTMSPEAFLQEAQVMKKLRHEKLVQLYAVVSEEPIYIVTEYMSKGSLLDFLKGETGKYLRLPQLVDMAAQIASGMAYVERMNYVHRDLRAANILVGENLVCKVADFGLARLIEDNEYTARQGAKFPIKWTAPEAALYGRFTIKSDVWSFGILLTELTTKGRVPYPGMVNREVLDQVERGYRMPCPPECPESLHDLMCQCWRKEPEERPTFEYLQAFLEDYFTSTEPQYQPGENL

[17] = target: Proto-oncogene tyrosine-protein kinase Src (Homo sapiens) (UniProt P12931); conditions: at 1 µM
[18] = target: Tyrosine-protein kinase Srms (Homo sapiens) (UniProt Q9H3Y6); conditions: at 0.1 µM
Tyrosine-protein kinase Srms (Homo sapiens), sequence (Q9H3Y6 whole entry): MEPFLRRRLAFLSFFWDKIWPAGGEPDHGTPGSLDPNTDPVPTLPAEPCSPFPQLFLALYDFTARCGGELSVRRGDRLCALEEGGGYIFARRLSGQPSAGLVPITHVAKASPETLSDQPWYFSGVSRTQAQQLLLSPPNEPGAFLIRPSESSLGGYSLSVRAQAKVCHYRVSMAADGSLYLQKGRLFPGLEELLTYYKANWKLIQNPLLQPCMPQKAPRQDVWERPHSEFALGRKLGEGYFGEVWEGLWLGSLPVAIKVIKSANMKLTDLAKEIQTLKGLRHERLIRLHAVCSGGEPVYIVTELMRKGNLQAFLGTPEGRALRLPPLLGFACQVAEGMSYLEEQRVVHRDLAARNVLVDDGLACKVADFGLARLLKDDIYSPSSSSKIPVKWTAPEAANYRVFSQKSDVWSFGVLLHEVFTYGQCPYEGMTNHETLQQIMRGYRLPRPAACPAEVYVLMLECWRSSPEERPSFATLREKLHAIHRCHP

[19] = target: Tyrosine-protein kinase Srms (Homo sapiens) (UniProt Q9H3Y6); conditions: at 1 µM
[20] = target: Tyrosine-protein kinase SYK (Homo sapiens) (UniProt P43405); conditions: at 0.1 µM;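 note: reported percentages are mean inhibition values for SYK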

Tyrosine-protein kinase FRK (Homo sapiens), sequence (P42685 whole entry): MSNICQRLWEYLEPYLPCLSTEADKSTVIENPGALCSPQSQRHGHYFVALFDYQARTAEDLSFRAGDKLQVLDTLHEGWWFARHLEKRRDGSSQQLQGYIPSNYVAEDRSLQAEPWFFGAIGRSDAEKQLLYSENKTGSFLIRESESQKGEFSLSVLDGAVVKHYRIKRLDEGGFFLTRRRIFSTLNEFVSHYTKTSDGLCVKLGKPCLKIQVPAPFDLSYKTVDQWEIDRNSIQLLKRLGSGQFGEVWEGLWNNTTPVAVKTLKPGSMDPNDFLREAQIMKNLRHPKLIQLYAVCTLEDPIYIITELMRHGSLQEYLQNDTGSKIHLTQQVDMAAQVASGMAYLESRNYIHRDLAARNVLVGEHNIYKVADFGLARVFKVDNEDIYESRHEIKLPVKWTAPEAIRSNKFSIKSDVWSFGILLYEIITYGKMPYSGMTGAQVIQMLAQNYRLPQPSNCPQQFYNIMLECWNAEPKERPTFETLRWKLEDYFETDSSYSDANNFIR

Structure (SMILES) | inhibition [1] | inhibition [2] | inhibition [3] | inhibition [4] | inhibition [5] | inhibition [6] | inhibition [7] | inhibition [8] | inhibition [9] | inhibition [10] | inhibition [11] | inhibition [12] | inhibition [13] | inhibition [14] | inhibition [15] | inhibition [16] | inhibition [17] | inhibition [18] | inhibition [19] | inhibition [20]
COc1cc2ncn(-c3cc(OCc4ccccc4S(C)(=O)=O)c(C#N)s3)c2cc1OC | 78.1% | 3.38% | 4.36% | 12% | 25.6% | 18.2% | 63.7% | 11.3% | 53.6% | 23.2% | 59.1% | -3.29% | 8.3% | 27.4% | 68.7% | 3.54% | 50.1% | 2.07% | 26.9% | -8.27%
Cc1ccc2c(-c3ccnc(Nc4cccc(C(F)(F)F)c4)n3)c(-c3ccccc3)nn2n1 | 85.2% | 5% | 30.1% | 16.5% | 59.5% | 15.4% | 51% | 2.52% | 3.3% | 6.2% | 37.9% | 2.85% | 13.6% | 7.31% | 9.43% | 25.3% | 72.9% | 1.71% | 22.1% | 0.45%
Nc1nccc(C#Cc2cncnc2Nc2ccc(OCc3cccc(F)c3)c(Cl)c2)n1 | 11.6% | 2.59% | 0.85% | 8.24% | 14.2% | 1.17% | 5.76% | 10.1% | 15% | 4.88% | 10.5% | -0.99% | 9.09% | 7.35% | 16.2% | 0.36% | 7.62% | 0.29% | -3.68% | -6.1%
NS(=O)(=O)c1cccc(Nc2cc(-c3ccc(F)cc3)n[nH]2)c1 | 38% | 1.05% | 2.07% | 7.64% | 12.6% | 4.74% | 17.9% | 5.42% | 25.3% | 3.26% | 23.6% | -6.54% | 8.51% | 4.34% | 4.36% | 3.21% | 10.4% | -0.24% | 2.26% | -3.53%
CS(=O)(=O)CCNCc1nc(-c2ccc3ncnc(Nc4ccc(OCc5cccc(C(F)(F)F)c5)cc4)c3c2)cs1 | 10.1% | 1.71% | 0.38% | -1.25% | 2.41% | 5.26% | 4.11% | 2.89% | 5.13% | 7.97% | 5.88% | 4.48% | 2.59% | 4.03% | 4.18% | 6.29% | 7.64% | -0.76% | -3.56% | 0.35%
CN1CCN(C(=O)c2ccc(NC(=O)Nc3ccc(N(C)c4ccnc(Nc5ccc(CS(C)(=O)=O)cc5)n4)cc3)cc2)CC1 | 79.3% | 1.47% | 4.04% | 29.2% | 88.6% | 38.8% | 76.8% | 27.2% | 67.1% | 60.7% | 82.8% | 18.6% | 58.6% | 14.6% | 54.1% | 10.7% | 42.2% | 0.11% | 5.6% | -0.89%
Cc1cc(-c2ccccn2)cc(C)c1/C=C/c1cncc(-c2nn[nH]n2)c1 | 13.4% | 1.59% | 4.57% | 3.75% | 13.3% | 5.88% | 5.38% | 3.85% | 5.09% | 5.19% | 9.36% | 3.67% | 3.94% | 9.51% | 10.9% | 7.7% | 15.4% | -2.18% | 11.8% | -0.33%
NS(=O)(=O)c1ccc(Nc2cc(-c3cccc(O)c3)n[nH]2)cc1 | 26.1% | 0.88% | 2.04% | 10.7% | 12.3% | 6.46% | 15.5% | 9.69% | 21.3% | 13.4% | 26.2% | 5.75% | 0.78% | 6.66% | 12.1% | 3.91% | 11.9% | -2.79% | -7.29% | -3.9%
CCCN1CCCC(c2ccc(Nc3nc(Nc4cc(F)ccc4C(N)=O)c4cc[nH]c4n3)c(OC)c2)C1 (centres undefined) | 32.2% | 7.2% | 20.5% | 96% | 97.7% | 8.63% | 20.9% | 10.1% | 41.6% | 8.67% | 23.6% | 0.58% | 13.1% | 63.8% | 81.2% | -0.17% | 14.6% | 1.99% | 22.1% | –
Cc1ccc(C(=O)NC2CC2)cc1-c1ccc2[nH]ncc2c1 | 6.94% | -2.56% | -4.36% | -4.62% | -8.03% | -2.17% | -0.48% | -1.65% | 0.72% | -3.09% | -0.71% | -3.31% | -6.03% | 0.92% | 1.49% | -6.61% | -7.08% | -1.77% | 0.94% | -1.71%
Oc1cccc(-c2nc(-c3ccccc3)[nH]c2-c2ccncc2)c1 | 17.1% | 2.98% | 16.5% | 7.31% | 14.2% | 27.4% | 72.8% | 4.04% | 7.21% | 30% | 71.2% | 1.43% | 5.25% | 4.41% | 9.95% | 18.7% | 63.2% | 3.43% | 8.65% | -2.15%
Cc1ccc2c(-c3ccnc(Nc4ccc5c(c4)OCCO5)n3)c(-c3ccc(C(F)(F)F)cc3)nn2n1 | 4.63% | -1.35% | -0.65% | -0.75% | 2.42% | -1.02% | 3.09% | 0.74% | 1.64% | 1.62% | 5.72% | -0.07% | 4.33% | 1.22% | 2.46% | 1.69% | 5.52% | -0.03% | 0.07% | -0.8%
O=C1Nc2ccccc2/C1=C/Nc1ccc2[nH]c(=O)[nH]c2c1 | 56.7% | 6.33% | 8.07% | 20.6% | 46.4% | 23.7% | 61.3% | 32.4% | 75.4% | 25.8% | 67% | 5.9% | 10.9% | 3.89% | 11.8% | 5.5% | 31% | -2.08% | 3.2% | 3.76%
Nc1ccc(C#Cc2cncnc2Nc2ccc(OCc3cccc(F)c3)c(Cl)c2)cc1 | 3.64% | 0.8% | 1.06% | -4.77% | 0.23% | 6.12% | 7.18% | 9.98% | 3.18% | 2.75% | 4.06% | 7.87% | 1.71% | 1.61% | 3.55% | 5.95% | 3.71% | -2.09% | -0.77% | -0.35%
COc1cccc(-n2nc(C)c3c(N/N=C(\C)c4ccncc4)ncnc32)c1 | 5.79% | 0.1% | -0.17% | 1.44% | 8.6% | -0.76% | 0.88% | 1.04% | 1.23% | 2.73% | 5.78% | -3.77% | -0.1% | 2.71% | 4.49% | 2.45% | 3.26% | 0.84% | 2.72% | 1.37%
NS(=O)(=O)c1ccc(NC=C2C(=O)Nc3ccc4ncsc4c32)cc1 | 89.8% | 4.28% | 4.47% | 21.8% | 66.8% | 47.7% | 79.9% | 59% | 78.3% | 46.1% | 72.4% | 10.4% | 56.3% | 17.3% | 36.8% | 14.2% | 61.9% | -1.05% | 0.07% | -8.02%
COc1cc2ncnc(Nc3ccc4c(cnn4Cc4ccccc4)c3)c2cc1OC | 6.26% | 1.94% | 6.16% | 6.05% | 9.57% | 8.77% | 28.6% | 3.73% | 9.3% | 9.71% | 40% | 3.2% | 2.02% | 6.51% | 4.63% | 10.1% | 41.8% | 0.35% | 4.63% | 4.44%
c1ccc(Nc2ncc(-c3ccccc3)o2)cc1 | 36% | 3.95% | 4.95% | 10.4% | 14.3% | 6.9% | 9.61% | 2.13% | 6.39% | 5.1% | 11.5% | 8.13% | 9.16% | 7.47% | 5.92% | 9.27% | 14.3% | 0.17% | 2.19% | 1.8%
O=S(=O)(CCOCc1ccc(-c2ccc3ncnc(Nc4ccc(OCc5cccc(F)c5)c(Cl)c4)c3c2)o1)c1ccccc1 | 7.33% | 1.09% | 0.79% | 4.11% | 8.55% | 5.25% | 5.38% | 6.3% | 10.1% | 7.95% | 7.27% | 3.62% | 1.46% | 2.65% | 3.57% | 0.66% | 0.4% | -1.31% | -2.52% | 1.93%
FC(F)(F)c1ccc(-c2nn3ncccc3c2-c2ccnc(Nc3ccc4c(c3)OCCO4)n2)cc1 | 17.4% | 1.38% | 2.35% | 2.83% | 1.96% | 8.08% | 29.2% | 9.12% | 14.3% | 8.67% | 43.9% | 11.8% | 0.63% | 7.87% | 9.43% | 0.84% | 15.8% | 8.49% | 8.73% | 3.37%
COC(=O)c1ccc2c(c1)C(=Cc1cc(Br)c(O)c(Br)c1)C(=O)N2 | 6.26% | 1.55% | 7.02% | 3.82% | 13.8% | 7.67% | 25.8% | 7.28% | 39.8% | 12.2% | 21.5% | 1.56% | 3.36% | 6.38% | 9.41% | 8.74% | 19.6% | 30.9% | 75.9% | 0.74%
Nc1nccc(-c2c(-c3ccc(F)cc3)ncn2CCCN2CCOCC2)n1 | 11.8% | 1.5% | 1.08% | 9.24% | 8.65% | 4.75% | 5.26% | 1.67% | 4.72% | 2.28% | 24.9% | -1.76% | 2.17% | 5.06% | 5.81% | -0.33% | 8.77% | -1.41% | 1.12% | -6.28%
OCc1ccc(-c2nc(-c3ccccn3)c(-c3ccc4c(c3)OCO4)[nH]2)cc1 | 11% | 2.25% | 2.05% | 12% | 13.1% | 4.72% | 4.99% | 4.41% | 1.05% | 12.3% | 6.59% | -1.95% | -0.55% | 6.84% | 8.11% | -0.99% | 10.6% | 0.43% | -1.19% | -7.53%
CN(C)C(=O)O[C@@H]1CN[C@@H](C#Cc2cc3ncnc(Nc4ccc(OCc5cccc(F)c5)c(Cl)c4)c3s2)C1 | 9.98% | 0.71% | 2.18% | -3.27% | 3.14% | 3.72% | 4.94% | 0.31% | -0.74% | 3.85% | 0.86% | -3.14% | -2.46% | 1.04% | 4.92% | 3.94% | 3.62% | -1.8% | -0.67% | 6.58%
